Screens deposited in PubChem by National Center for Advancing Translational Sciences (NCATS).
TDP1 cell CPT – DT40-hTDP1 cell growth loss with CPT. 12% of 420,000 active. Potency, µM (doses to about 46.2 µM), for the others: at the top dose activity change, negative = growth inhibition, actives largely listed as inhibitors. chicken DT40 Tdp1-/-;hTDP1 cells + 20 nM CPT, ATP luminescence, 48 h; note: potency is the fitted concentration of half-maximal effect; nearly all actives have a fitted effect of over 55% in size
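Chicken DT40 Tdp1-/- cells complemented with human TDP1, 400 cells/well, exposed to compounds plus 20 nM camptothecin for at least 48 h at 37 C; viability read as ATP content by CellTiter-Glo luminescence.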
HT1080 IDH1KD tx – toxicity to HT-1080 IDH1 knockdown cells (counter line); 2% of 360,000 active; Potency, µM (doses to about 46.1 µM), inactives show top-dose activity, negative = toxicity, most hits filed as cytotoxic; HT-1080 IDH1 knockdown viability, ATP luminescence, 48 h; AID 686971;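 note: potency is the fitted concentration of half-maximal effect; 0% = DMSO wells and -100% = cell-free medium wells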
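Knockdown cells (IDH1KD HT-1080) received compounds 2 h after plating at 750 cells/well and were kept 48 h at 37 °C in 5% FBS RPMI. A CellTiter-Glo luminescence read gave % activity for curve fitting.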
HT1080NT lethal – kills 2HG-producing HT-1080-NT fibrosarcoma cells; HT-1080-NT fibrosarcoma viability, CellTiter-Glo ATP luminescence, 48 h; 1.6% of 360,000 active; AID 686970; Potency, µM (top dose mostly 46.1 µM), without a hit: at the top dose activity, negative = less viability, actives largely listed as cytotoxic;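 note: NT is the 2HG producing partner of a matched IDH1 knockdown line; potency is the fitted concentration of half-maximal effect; 0% = DMSO-treated cells and -100% = media-only wells without cells; nearly all actives have a fitted effect of over 55% in size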
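Luminescent CellTiter-Glo readout after 48 hours of compound exposure at 37 degrees C defined viability of HT-1080-NT cells. Activity was normalized to DMSO wells and cell-free media wells; concentration-response curves were fitted and assigned curve classes.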
DT40 TDP1 no CPT – qHTS for Inhibitors of human tyrosyl-DNA phosphodiesterase 1 (TDP1): qHTS in cells in absence of CPT; DT40 Tdp1-/- hTDP1 cells, no CPT, ATP luminescence, 48 h; Potency, µM (highest dose often 46.2 µM), inactives show at the top dose activity change, negative = growth inhibition, most hits filed as inhibitors; 15% of 420,000 active; AID 686978, 2013; note: potency is the fitted concentration of half-maximal effect; nearly all actives have a fitted effect of over 55% in size
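DT40 Tdp1-/-;hTDP1 cells, no CPT (DMSO vehicle only), 400 cells/well; compounds pin-transferred; ≥48 hr, 37 °C; CellTiter-Glo 30 min RT dark, luminescence read.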
IL-1B inflam inh – inflammasome signaling inhibition, IL-1 beta readout | THP-1 LPS/ATP IL-1B secretion, AlphaLISA, 16 h; hits give low values | activity change, % at 57.5 µM | 4.7% of 360,000 active; in the data active = activity change below about -50%; inconclusive = mostly about -30% to -49%
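Secreted IL-1B measured by AlphaLISA bead assay after 16 h compound exposure of THP-1 cells; compounds (final up to 57.5 uM) added 1 h before LPS (250 ng/mL) and ATP (1.25 mM) stimulation; lower signal means less secretion.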
Starred values were filed as active, the others as inactive; ? = inconclusive; . = not tested or not shown; [ ] = remark or other dose. Shown are actives, neighbours in structure and some others; about 19% of the full set was active somewhere. Unless noted, calls come from the whole dose curve; as a rule, active = well fitted curve in the direction sought with a large enough effect; inconclusive = small, poorly fitted or top-dose-only effect, or another doubt; inactive = no such curve, though single readings can be large; an effect the other way counts as inactive or inconclusive. Unless noted, % is set by controls: 0 for no effect and ±100 for the full control effect.

SMILES	TDP1 cell CPT	HT1080 IDH1KD tx	HT1080NT lethal	DT40 TDP1 no CPT	IL-1B inflam inh
Cn1c(SCC(=O)NC(C)(C)C)nnc1-c1cnccn1	-12.7%	2.1%	3.0%	-15.7%	-10.4
CCc1ccc(OCC(=O)NC(NC(=S)Nc2ccccc2C)C(Cl)(Cl)Cl)cc1 (configuration not stated)	?	?	16.4µM*	?	-15.1
NNC(=O)c1ccc([N+](=O)[O-])c(CS(=O)(=O)c2ccc(Cl)cc2)c1	-12.1%	-9.1%	-11.7%	?	-5.7
CC(C)c1ccc(NC(=O)N2CCC(c3nc4ccccc4o3)CC2)cc1	20.6µM*	4.8%	-12.6%	18.4µM*	-15.8
O=C1NC[C@H](CCCCN2C[C@@H](Cc3ccccc3)N(Cc3ccccc3)C(=O)C2=O)N(CCC2CCCCC2)C1=O	-3.8%	9.3%	11.8%	?	?
C=C[C@](C)(O)CCC=C(C)C	-0.3%	.	.	2.2%	.
COc1ccc(Cc2n[nH]c(=S)n2NC(=O)Nc2ccc(Cl)c(Cl)c2)cc1	10.3µM*	-9.6%	0.0%	7.31µM*	-23.0
CCOc1cc(C(N)=O)cc(Cl)c1OCC	?	-11.0%	-6.8%	23.1µM*	-1.6
COC(=O)c1ccc(Cn2c(SCC(=O)NCc3ccccc3)nc3ccccc32)cc1	20.6µM*	.	.	23.1µM*	.
COc1ccc(CONS(=O)(=O)c2ccc(NC(C)=O)cc2)cc1Cl	20.6µM*	-25.8%	-11.7%	?	9.5
O=C(CN1CCSCC1)N/N=C/c1ccc(F)c(F)c1	?	1.6%	13.1%	-7.7%	-16.8
Cc1sc(NC(=O)c2sc3nc4c(C)cccc4cc3c2N)c(C#N)c1C	?	?	-8.9%	14.6µM*	3.4
NCC12CC3CC(C1)CC(c1ccc(Br)cc1)(C3)C2	20.6µM*	?	?	14.6µM*	-77.3*
CC(=O)c1ccc(NC(=O)CN2C(=O)CCc3ccccc32)cc1	-13.9%	.	.	-25.1%	.
COc1ccc(CCNC(=O)c2ccc(N(C)S(=O)(=O)c3ccc(C)cc3)cc2)cc1	?	-4.2%	-9.2%	16.4µM*	-2.3
COc1ccc2c(c1)CCc1sc(NC(=O)c3ccco3)nc1-2	?	16.8%	29.8%	?	6.4
COc1ccccc1NC(=O)NCC(c1ccco1)N1CCCCC1 (configuration not stated)	-18.3%	0.5%	-1.8%	12.4%	16.9
Cc1ccc(NC(=O)c2oc3ccc(S(=O)(=O)N4CCOCC4)cc3c2C)c(C)c1	?	-9.2%	-0.6%	?	20.1
CCC(C(=O)NCc1cccc(C)c1)n1nc(C)c2c(C)n(-c3ccccc3)nc2c1=O (configuration not stated)	?	-4.1%	-8.4%	?	2.9
O=C(Nc1nccs1)c1ccc(Cl)c([N+](=O)[O-])c1	5.0%	1.3%	-3.3%	2.8%	-68.6*
COc1cccc(CNC(=O)CC(NC(=O)c2ccccc2)c2ccccc2)c1 (configuration not stated)	?	-3.2%	-4.2%	-15.6%	-8.6
COc1ccccc1Cn1cc(C(=O)c2ccc(C)cc2)c(=O)c2cc(C)ccc21	5.17µM*	.	.	7.31µM*	.
COc1ccc(C(CNC(=O)CSc2ccccc2C)N(C)C)cc1 (configuration not stated)	7.0%	-0.5%	-20.0%	?	-4.7
N#Cc1c(F)cccc1NCc1cccs1	-1.3%	-8.6%	-4.1%	3.8%	-0.1
COc1ccc(CC(=O)Nc2nc(-c3cc(OC)ccc3OC)cs2)cc1	?	-10.2%	-19.0%	?	-88.4*
SMILES	TDP1 cell CPT	HT1080 IDH1KD tx	HT1080NT lethal	DT40 TDP1 no CPT	IL-1B inflam inh
COc1cccc(NCc2cc(=O)oc3cc(-c4ccccc4)c(O)cc23)c1	?	-28.4%	-18.2%	18.4µM*	?
Cc1oc(-c2cccc(Cl)c2)nc1Cn1c(SCc2ccc(F)cc2)nc2cccnc21	25.9µM*	.	.	25.9µM*	.
O=C(C[n+]1ccccc1)Nc1ccccc1[N+](=O)[O-]	6.3%	-3.6%	-0.1%	-0.9%	13.5
Cc1ccc(N(C)C(=O)C2CCCN2S(=O)(=O)c2ccc3c(c2)n(C)c(=O)c(=O)n3C)cc1 (configuration not stated)	-11.0%	-4.8%	-0.9%	8.0%	-16.2
Cc1cccc(COCC(Cc2ccccc2)N2CCN(C(=O)c3cccc(Cl)c3)CCC2=O)c1 (configuration not stated)	25.9µM*	-20.3%	-13.0%	18.4µM*	-60.6*
Cc1ccc(NC(=O)CSc2nc(N)c3cc4c(nc3n2)CCCC4)cc1	16.4µM*	?	?	?	16.6
O=C1CC(N2CCN(Cc3ccc(Cl)cc3)CC2)C(=O)N1CCc1ccccc1 (configuration not stated)	14.6µM*	1.3%	-5.1%	18.4µM*	20.5
CCCSc1ncc(Cl)c(C(=O)Nc2sc3c(c2C(N)=O)CCCC3)n1	20.7%	.	.	12.8%	.
Cc1oc2ccc(O)c(CN3CCN(Cc4ccccc4)CC3)c2c1C(=O)Nc1ccccc1	23.1µM*	.	.	?	.
O=C(O)COc1ccccc1/C=C1\SC(=Nc2ccc(F)cc2)N(c2ccc(F)cc2)C1=O	-4.5%	-20.8%	-21.7%	5.1%	1.0
CCC(=O)N1CCN(c2nc(CC)nc3sc4c(c23)CCCC4)CC1	-26.9%	-15.3%	-27.7%	?	-22.6
O=S(=O)(N/N=C/c1ccc2c(c1)OCCO2)c1ccccc1	-24.7%	9.4%	1.0%	-16.0%	8.6
O=C(Cn1c(SCC(=O)Nc2ccc(F)cc2)nc2ccccc21)NCc1ccc(Cl)cc1	?	.	.	13µM*	.
COc1ccc(-c2cc3c(nn2)-c2ccccc2C3=O)cc1	25.9µM*	-15.3%	-23.9%	16.4µM*	23.2
Cc1cc(NC(=O)CCC(=O)N(Cc2ccco2)C(C(=O)NC2CCCC2)c2ccccc2C)no1 (configuration not stated)	23.1µM*	-13.7%	-11.6%	23.1µM*	-3.0
CCC1CCCCN1C(=O)CCC(=O)Nc1nnc(C(F)(F)F)s1 (configuration not stated)	9.1%	-7.0%	-2.6%	12.1%	5.4
Cc1cc(NC(=O)COc2cccc(Oc3ccccc3)c2)no1	13µM*	?	?	?	27.2
